Assay results from PubChem BioAssay AID1159580 (chemical genetic matrix, 2015).
Out of some 5,500 compounds screened, about 2,000 (36%) were called active. Roughly 18% stayed inconclusive and do not appear here. No stated cut-off is given here; in the data, active means normalized growth mostly below about 0.91 (no sharp cut-off); inconclusive means no clear call, values can overlap the other calls; inactive means mostly above about 0.92. The list shows a part of the results.

Experiment: chemical genetic growth profiling, strain panel (AID 1159580);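 further: tested at 20 µM; growth read once vehicle control cultures reached saturation at 30 °C; 1 = growth at the plate median or of vehicle wells; lower values mean less growth of the strain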
Conditions: S. cerevisiae deletion strains, growth OD
[1] = locus YHR030C, strain SLT2, active compounds read low
[2] = locus YJL187C, strain SWE1, active compounds read low

Measured: normalized growth

CN(C)c1ccc(-c2n[nH]c(=O)c3ccccc23)cc1[N+](=O)[O-]
inactive: locus YAL013W, strain DEP1, active compounds read low 0.966 | locus YBR229C, strain ROT2, active compounds read low 0.986 | locus YCL061C, strain MRC1, active compounds read low 0.98 | locus YDL101C, strain DUN1, active compounds read low 1 | locus YDR150W, strain NUM1, active compounds read low 0.981 | locus YGR078C, strain PAC10, active compounds read low 1 | [1] 0.875 | locus YHR087W, strain rtc3, active compounds read low 0.982 | [2] 0.978 | locus YJR043C, strain POL32, active compounds read low 0.963 | locus YJR075W, strain HOC1, active compounds read low 0.99 | locus YKL190W, strain CNB1, active compounds read low 1.01 | locus YLR039C, strain RIC1, active compounds read low 1.09 | locus YLR058C, strain SHM2 (second series), active compounds read low 0.994 | locus YLR085C, strain ARP6, active compounds read low 0.882 | locus YLR262C, strain YPT6, active compounds read low 1.08 | locus YML094W, strain GIM5, active compounds read low 0.891 | locus YMR219W, strain ESC1, active compounds read low 0.999 | locus YMR263W, strain SAP30, active compounds read low 0.961 | locus YNL153C, strain GIM3, active compounds read low 0.979 | locus YNL298W, strain CLA4 (second series), active compounds read low 0.891 | locus YNL322C, strain KRE1, active compounds read low 1.03 | locus YNR030W, strain Alg12, active compounds read low 0.955 | locus YPL055C, strain LGE1, active compounds read low 0.886 | locus YPL241C, strain CIN2, active compounds read low 0.96 | locus YPR135W, strain CTF4, active compounds read low 0.97
active: locus YEL061C, strain CIN8, active compounds read low 0.907

NC(=O)CS(=O)C(c1ccccc1)c1ccccc1 (stereo unspecified)
inactive: locus YAL021C, strain ccr4, active compounds read low 1.01 | locus YAL026C, strain drs2, active compounds read low 1.04 | locus YAL030W, strain snc1, active compounds read low 1.02 | locus YBL061C, strain skt5, active compounds read low 1.02 | locus YBR009C, strain hhf1, active compounds read low 0.976 | locus YBR023C, strain chs3, active compounds read low 1.03 | locus YBR171W, strain sec66, active compounds read low 1.02 | locus YBR231C, strain swc5, active compounds read low 1 | locus YBR279W, strain paf1, active compounds read low 1.02 | locus YCL011C, strain gbp2, active compounds read low 1.02 | locus YCL016C, strain dcc1, active compounds read low 1.04 | locus YCL069W, strain vba3, active compounds read low 0.998 | locus YCR088W, strain abp1, active compounds read low 1.01 | locus YDL005C, strain med2, active compounds read low 1.03 | locus YDL040C, strain nat1, active compounds read low 0.998 | locus YDR001C, strain nth1, active compounds read low 1 | locus YDR069C, strain doa4, active compounds read low 1.02 | locus YDR137W, strain rgp1, active compounds read low 1.05 | locus YDR159W, strain sac3, active compounds read low 0.939 | locus YDR195W, strain ref2 0.981 | locus YDR297W, strain sur2, active compounds read low 0.994 | locus YDR334W, strain swr1, active compounds read low 1 | locus YDR335W, strain msn5, active compounds read low 1.02 | locus YDR392W, strain spt3, active compounds read low 0.968 | locus YEL003W, strain gim4, active compounds read low 0.99 | locus YEL037C, strain rad23, active compounds read low 1.01 | locus YEL061C, strain CIN8 (second series), active compounds read low 1.01 | locus YER015W, strain faa2, active compounds read low 1.01 | locus YER016W, strain bim1, active compounds read low 1.02 | locus YER111C, strain swi4, active compounds read low 1.01 | locus YER155C, strain BEM2 (second series), active compounds read low 1.02 | locus YFR010W, strain ubp6, active compounds read low 0.987 | locus YGL167C, strain pmr1, active compounds read low 1 | locus YGL173C, strain kem1, active compounds read low 1 | locus YGL227W, strain vid30, active compounds read low 1.01 | locus YGL240W, strain doc1, active compounds read low 1.01 | locus YGL253W, strain hxk2, active compounds read low 1.03 | locus YHR013C, strain ard1, active compounds read low 1.05 | locus YHR027C, strain rpn1, active compounds read low 1.01 | [1] 1.04 | locus YHR079C, strain IRE1, active compounds read low 1.04 | locus YHR142W, strain chs7, active compounds read low 1.01 | locus YJL092W, strain hpr5, active compounds read low 1 | locus YJL095W, strain BCK1 (second series), active compounds read low 1.02 | locus YJL095W, strain BCK1, active compounds read low 0.996 | locus YJL115W, strain asf1, active compounds read low 1.01 | locus YJL129C, strain trk1, active compounds read low 1.04 | locus YJL154C, strain vps35, active compounds read low 1.01 | locus YJL164C, strain tpk1, active compounds read low 0.988 | locus YJL166W, strain qcr8, active compounds read low 0.982 | [2] 1.01 | locus YJR066W, strain TOR1, active compounds read low 0.977 | locus YKL160W, strain elf1, active compounds read low 1.05 | locus YKR026C, strain gcn3, active compounds read low 1.01 | locus YKR091W, strain srl3, active compounds read low 1.01 | locus YLL001W, strain dnm1, active compounds read low 0.972 | locus YLL026W, active compounds read low 1 | locus YLL041C, strain sdh2, active compounds read low 1 | locus YLR027C, strain aat2, active compounds read low 0.985 | locus YLR113W, strain HOG1, active compounds read low 0.961 | locus YLR221C, strain rsa3, active compounds read low 0.977 | locus YLR258W, strain gsy2, active compounds read low 1.03 | locus YLR262C, strain YPT6 (second series), active compounds read low 1.01 | locus YLR320W, strain mms22, active compounds read low 0.958 | locus YLR342W, strain FKS1, active compounds read low 1.02 | locus YLR357W, strain rsc2, active compounds read low 0.997 | locus YLR370C, strain arc18, active compounds read low 1.02 | locus YLR384C, strain iki3, active compounds read low 1.02 | locus YML120C, strain ndi1, active compounds read low 0.981 | locus YMR058W, strain fet3, active compounds read low 1.02 | locus YMR125W, strain sto1, active compounds read low 1.04 | locus YMR129W, active compounds read low 1.01 | locus YMR205C, strain PFK2, active compounds read low 1.01 | locus YMR231W, strain pep5, active compounds read low 0.999 | locus YNL071W, strain lat1, active compounds read low 1.02 | locus YNL183C, strain NPR1, active compounds read low 0.958 | locus YNL209W, strain ssb2, active compounds read low 1.01 | locus YNL248C, strain rpa49, active compounds read low 1.04 | locus YNL322C, strain KRE1 (second series), active compounds read low 1.02 | locus YNR049C, strain mso1, active compounds read low 1.03 | locus YOR001W, strain rrp6, active compounds read low 0.928 | locus YOR070C, strain gyp1, active compounds read low 1.01 | locus YOR080W, strain dia2, active compounds read low 1.01 | locus YOR083W, strain WHI5, active compounds read low 0.976 | locus YOR106W, strain vam3, active compounds read low 1.02 | locus YOR231W, strain MKK1, active compounds read low 1.02 | locus YOR265W, strain rbl2, active compounds read low 1.01 | locus YOR270C, strain vph1, active compounds read low 1.05 | locus YOR290C, strain snf2, active compounds read low 1.06 | locus YPL051W, strain arl3, active compounds read low 1.06 | locus YPL078C, strain atp4, active compounds read low 1.05 | locus YPL106C, strain sse1, active compounds read low 1.04 | locus YPL240C, strain hsp82, active compounds read low 1 | locus YPL256C, strain CLN2, active compounds read low 1.06
